Consider 97 molecules from PubChem BioAssay AID1006 (Sanford-Burnham Center for Chemical Genomics, 2008).

Molecules are shown by their SMILES. Hit rate of the full screen: of about 200,000 compounds, about 3,000 (1.5%) were called active. Many of the other results were omitted from the sample, so actives are more common in it than they were. A number with no mark means an inactive call.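 How the source made its calls: active means inhibition above about 50% when tested at 10 µM (limit read from the data); inactive means the rest.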

Chain of Luciferin 4-monooxygenase (Photinus pyralis) (P08659 whole entry, looked up): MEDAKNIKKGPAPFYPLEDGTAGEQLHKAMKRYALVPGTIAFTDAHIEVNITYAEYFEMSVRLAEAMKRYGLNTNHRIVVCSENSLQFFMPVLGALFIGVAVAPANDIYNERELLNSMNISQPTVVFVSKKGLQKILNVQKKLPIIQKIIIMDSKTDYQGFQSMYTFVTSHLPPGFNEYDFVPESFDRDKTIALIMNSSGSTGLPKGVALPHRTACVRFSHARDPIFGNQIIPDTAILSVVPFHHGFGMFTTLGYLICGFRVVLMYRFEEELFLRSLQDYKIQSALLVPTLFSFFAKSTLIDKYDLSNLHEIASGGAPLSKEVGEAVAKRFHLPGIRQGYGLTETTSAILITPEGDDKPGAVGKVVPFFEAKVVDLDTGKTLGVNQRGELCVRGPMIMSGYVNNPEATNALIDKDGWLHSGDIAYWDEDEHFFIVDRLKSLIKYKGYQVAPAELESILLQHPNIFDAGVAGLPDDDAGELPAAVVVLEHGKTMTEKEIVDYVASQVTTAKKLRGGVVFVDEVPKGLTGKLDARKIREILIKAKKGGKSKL

The test has as its target Luciferin 4-monooxygenase (Photinus pyralis) (UniProt P08659). Put plainly: firefly luciferase enzyme inhibitors, primary screen, artefact control for luciferase-based inhibitor screens, biochemical, luminescence, ATPLite (AID 1006). To be noted: 10 min, at 10 µM, hits give high values. A general note: In ATP-based viability assays light output follows the ATP content of the culture.
What is called inhibition is the relative decrease from the control value, in per cent. Turning to `c1csc(-c2nnc(COc3ccc4c(c3)OCO4)o2)c1`, the inhibition is 5.4%.

As for `O=C(CSc1ccc(/C=N/NC(=O)c2cccc(F)c2)o1)Nc1ccccc1`, the inhibition was 3.7%.

In the case of `CCN(CC)S(=O)(=O)c1cc(C(=O)Nc2ccccn2)ccc1C`, the inhibition is 58% (active).

Turning to `COc1cc(C(=O)Nc2nccs2)cc(OC)c1OC`, the inhibition was -0.7%.

On to `CCNC(=O)CCc1nc(-c2ccc(C(C)(C)C)cc2)no1`, for which the inhibition is 52.3% (active).

`COc1ccc2oc(-c3cccc(NC(=O)CSc4ccc(Cl)cc4)c3)nc2c1`: the inhibition was 3%.

In the case of `O=C1OC(/C=C/c2ccccc2)=NC/1=C/c1ccco1`, the inhibition was 53.5% (active).

On to `COc1ccc(N(CC(=O)NC2CCCC2)C(=O)CS(=O)CC(=O)Nc2ccc3c(c2)OCO3)cc1` (configuration not stated), for which the inhibition was -6.6%.

In the case of `CCOc1ccc2nc(NCCNC(=O)C(C)(C)C)c(C)cc2c1`, the inhibition was -2.6%.

In the case of `O=C(Nc1cccnc1)c1noc2c1CCCCC2`, the inhibition was 57.5% (active).

As for `OCCCN1c2ccccc2Nc2nnc(-c3ccccc3)cc21`, the inhibition is 57.2% (active).

Consider `O=C(COC(=O)c1n[nH]c2ccccc12)NCc1ccccc1`, for which the inhibition is -1.4%.

Regarding `C/C(=N\Nc1ncc(Cl)cc1Cl)c1ccc(S(=O)(=O)NCc2ccco2)cc1`, the inhibition was 2%.

For the molecule `Cc1cc(C)nc(/N=C2\NC(=O)CC(C(=O)O)N2c2ccc(Cl)cc2Cl)n1` (configuration not stated), the inhibition was -5.6%.

For the molecule `CCOc1ccc(C(=O)Nc2nccs2)cc1[N+](=O)[O-]`, the inhibition is -1.5%.

On to `Cc1cc(C)n2nc(C(=O)N(C)C(c3ccccc3)c3ccccc3)nc2n1`, for which the inhibition is -7%.

Consider `CCN(CC)c1ccc([N+](=O)[O-])cc1C(=O)O`, for which the inhibition was -4.3%.

Take `O=C(OC1CCOC1=O)c1ccc(-c2nc3ccccc3s2)s1` (configuration not stated): the inhibition was 91.4% (active).

`CC(=O)c1cc(-c2ccccc2)n(CCC(=O)NC2CCCCCC2)c1C`: the inhibition was -5.1%.

For `Cc1occc1C(=O)Nc1nnc(C2CCCCC2)s1`, the inhibition is -4%.

With `c1ccc2c(NC3C4CC5CC(C4)CC3C5)nc(N3CCOCC3)nc2c1` (configuration not stated), the inhibition is -8.2%.

In the case of `O=C(Nc1cccc(Cl)c1N1CCOCC1)c1ccc2c(c1)OCCO2`, the inhibition was -0.6%.

With `c1ccc(CN2CCC(N=C3NN=C(c4ccc5c(c4)OCCO5)CS3)CC2)cc1`, the inhibition is -2.4%.

In the case of `CCS(=O)(=O)c1ccc(C(=O)NC)c(Cl)c1Cl`, the inhibition was -3.5%.

Regarding `COC(=O)C1C(=O)c2c([nH]c(C(=O)OCCSC)c2C)CC1C` (configuration not stated), the inhibition is 50.1% (active).

Regarding `COc1ccc2nc(Nc3nc(-c4cc5ccccc5oc4=O)cs3)sc2c1`, the inhibition was 40.7%.

As for `COc1ccc(/C=C(/CC(=O)Nc2ccc(C)cc2)c2nc3ccccc3s2)cc1`, the inhibition is -7.9%.

In the case of `c1ccc(-n2nnnc2-c2cccnc2)cc1`, the inhibition was -0.4%.

Take `C/C(=N/NC(=O)CSc1ccccn1)c1ccc([N+](=O)[O-])cc1`: the inhibition is -6.6%.

Take `COc1ccc(C(=O)Nc2nncs2)c(OC)c1`: the inhibition was 40%.

For `COc1ccc(C)cc1-n1nnnc1SCc1nc2ccccc2c(=O)[nH]1`, the inhibition was 0.3%.

For the molecule `C[C@@H]1NC(=O)c2cc([N+](=O)[O-])cc(F)c2NCCC[C@@H](C(N)=O)NC(=O)[C@H](CC(N)=O)NC1=O`, the inhibition is -4.9%.

Take `Brc1ccc2nc(N3CCCC3)sc2c1`: the inhibition was 35.9%.

For `COc1cccc(/C=N/Nc2cc(C)nc(-c3ccccc3O)n2)c1O`, the inhibition is 9.6%.

Consider `CCn1nc(C)cc1C(=O)N1CCCC(C(=O)c2cccc(OC)c2)C1` (configuration not stated), for which the inhibition is 5.6%.

Take `CS(=O)(=O)c1ccc2c(c1)SC1=NC(=O)/C(=C/c3ccco3)C(=N)N12`: the inhibition was 13.2%.

Take `Cn1cc([N+](=O)[O-])c(C(=O)Nc2cnn(Cc3ccc(F)cc3)c2)n1`: the inhibition is -8.5%.

As to `CCC(=O)Nc1cccc(NC(=O)c2cccnc2)c1`, the inhibition was -0.5%.

For `CC(C)(C)c1nnc(N/N=C/c2ccc(O)cc2)n(N)c1=O`, the inhibition was 17.8%.

Take `Cc1ccc(SCCC(=O)NC(C(C)C)C(C)C)cc1`: the inhibition is -8.1%.

`COc1cccc(CNC(=O)c2n[nH]c3ccccc23)c1`: the inhibition was 51.1% (active).

Consider `c1ccc(-n2ncc3c(N4CCCC4)ncnc32)cc1`, for which the inhibition was 73.9% (active).

Regarding `COc1ccc2nc(Nc3nc4cc5c(cc4s3)OCCO5)sc2c1`, the inhibition was 11.3%.

Regarding `COc1cc(/C=C/C(=O)OCC(=O)N2CCOCC2)ccc1OCC#N`, the inhibition is -6%.

Take `COc1cccc(OC)c1C(=O)Nc1ccc(N2CCCCC2)cc1`: the inhibition was -8.2%.

As to `COc1ccc(/C=C/CN2CCCC(C(=O)c3cc(F)ccc3F)C2)cc1` (configuration not stated), the inhibition is -1.7%.

Regarding `COc1ccc(-c2ccnc(SCC(=O)N3CCOCC3)n2)cc1`, the inhibition was -3.4%.

For the molecule `O=C(Nc1ccnc(-c2ccncc2)n1)c1cccs1`, the inhibition was -0.6%.

With `CCOc1ccc(OCc2cccc(C(=O)N(CC)CC)c2)cc1`, the inhibition is 68% (active).

For the molecule `CCNC(=S)N1CCN(c2ncccn2)CC1`, the inhibition is -2.5%.

As for `COc1ccc(Br)cc1C(=O)NC(=S)Nc1cc(-c2nc3ccccc3[nH]2)ccc1C`, the inhibition is 2.5%.

Consider `CCNC(=O)CC1C(=O)N(c2ccc(F)cc2)C(=O)N1CCc1sccc1C` (configuration not stated), for which the inhibition is -3.3%.

With `Cc1ccc2c(c1)C(c1ccccc1)N(C(=O)c1ccc(S(=O)(=O)N3CCOCC3)cc1)CC(=O)N2` (configuration not stated), the inhibition was -5.3%.

As to `CCOc1ccc2nc(SC(CC)C(=O)Nc3cc(C)on3)sc2c1` (configuration not stated), the inhibition was -3.8%.

`CSc1nc2ccc(NC(=O)c3c(F)cccc3F)cc2s1`: the inhibition is 12.4%.

Regarding `Clc1ccc2nc(CSc3ccccc3)cn2c1`, the inhibition was 51% (active).

Turning to `CCOc1ccc(-c2nnc(-c3ccco3)o2)cc1`, the inhibition is 79.2% (active).

For the molecule `COc1cccc(/C=N/NC(=O)c2cccc([N+](=O)[O-])c2)c1OS(=O)(=O)c1ccc(C)cc1`, the inhibition was -9.9%.

On to `Cc1ccnc2nc(C(=O)OCC(=O)N(CC(C)C)CC(C)C)nn12`, for which the inhibition is -5.4%.

Regarding `COc1ccc(Nc2ncc(F)c(N3CCOCC3)n2)cc1`, the inhibition is 75.2% (active).

As to `O=C(Cn1c(N2CCN(C/C=C/c3ccccc3)CC2)nc2ccccc21)c1ccccc1`, the inhibition was -2.2%.

As for `COC(=O)c1nc2ccccc2s1`, the inhibition is -1.8%.

Turning to `COc1ccc(-n2nnnc2-c2nc3ccccc3s2)cc1`, the inhibition is 73.2% (active).

In the case of `N=c1c2c(-c3ccccc3)c(-c3ccccc3)n(Cc3ccccc3)c2ncn1CCCO`, the inhibition was -2.7%.

As to `N=c1oc2ccccc2cc1C(=O)N/N=C/c1ccccc1`, the inhibition is 56.7% (active).

With `Nc1ncc(-c2cc3ccccc3oc2=O)s1`, the inhibition was 32.1%.

As to `COc1cc(COCC(O)CN2CCN(Cc3ccc4c(c3)OCO4)CC2)cc(OC)c1OC` (configuration not stated), the inhibition was -5%.

Turning to `CC(=O)c1sc(NC(=O)c2cccc3ccccc23)nc1C`, the inhibition is -4.9%.

`CCOc1ccc(/C=N/NC(=O)C(C)Sc2ccccn2)cc1OCC` (configuration not stated): the inhibition is -6%.

For the molecule `COc1cccc(/C(C)=N/Nc2ncc(Cl)cc2Cl)c1`, the inhibition was 4.4%.

Turning to `Cc1ccn(-c2cccc(-n3ccc(C)n3)n2)n1`, the inhibition is 61.1% (active).

For the molecule `N#C/C(=C(\O)C(F)(F)F)c1nnc2n1CCCCC2`, the inhibition was -6.2%.

Take `O=C(NCCc1ccccn1)c1cc(-c2ccc(Cl)cc2)nc2ccccc12`: the inhibition is 1.6%.

For `CCOc1ccc2nc(N3CCCN(C(=O)Nc4ccccc4C)CC3)c(C#N)cc2c1`, the inhibition is -2%.

On to `Cc1cc(Br)ccc1SCC(=O)OCC(=O)NCc1ccc2c(c1)OCO2`, for which the inhibition is -0.9%.

As to `O=C(NCCc1ccc(F)cc1)c1n[nH]c2ccccc12`, the inhibition is 14.4%.

As to `Cc1nc2cc(NC(=O)NCc3ccccc3)ccc2o1`, the inhibition is 12%.

For `Cc1ccc(-n2c(C)cc(C(=O)CN3C(=O)C(=O)N(C4CCCC4)C3=O)c2C)cc1`, the inhibition was -7.1%.

Turning to `CC1CN(C(=S)SCC(=O)c2ccccc2)CC(C)O1` (configuration not stated), the inhibition is 4.3%.

`CCCCn1c(=O)c(C(C)=O)c(O)c2ccccc21`: the inhibition is -1.3%.

As to `Cc1ccc(-c2nc3ccccc3[nH]2)cc1N`, the inhibition was 80.7% (active).

Consider `Nc1ccc(-c2nnc(-c3ccc(-c4ccccc4)cc3)o2)cc1`, for which the inhibition was 3.7%.

With `Cc1cc(OC(=O)c2ccccc2Cl)ccc1N1C(=O)CCC1=O`, the inhibition was 69% (active).

Regarding `N/C(=N\OC(=O)CCC1CCCCC1)c1ccccn1`, the inhibition is 71.2% (active).

Consider `CN(CCN1CCOCC1)Cc1nc(-c2ccc3c(c2)OCO3)no1`, for which the inhibition was -5.1%.

Turning to `O=C(CSc1nncs1)NC1CCCc2ccccc21` (configuration not stated), the inhibition was -8.5%.

On to `Cc1ccc(CN2C(=O)N/C(=C/c3cc(C)n(-c4ccccn4)c3C)C2=O)cc1`, for which the inhibition was 1.2%.

`COc1cc(C(=S)NC2CCCCC2)ccc1O`: the inhibition was -2.8%.

With `C=CCc1cccc2cc(C(=O)Nc3ccc(NC(C)=O)cc3)c(=O)oc12`, the inhibition was -2.7%.

Consider `CCOc1ccc(C(CC(=O)O)NC(=O)C23CC4CC(CC(C4)C2)C3)cc1OC` (configuration not stated), for which the inhibition is -3.9%.

With `Cc1nnc(SC(C(=O)Nc2cc(Cl)cc(Cl)c2)c2ccccc2)[nH]c1=O` (configuration not stated), the inhibition was -3.6%.

`Cc1ccc(Cn2ccc(NC(=O)c3cc(C(C)C)on3)n2)cc1`: the inhibition is 0%.

For `COc1cccc(C(=O)Nc2cccnc2)c1OC`, the inhibition is -1.1%.

For the molecule `COc1cc(CN2CCNC(=O)C2CC(=O)NCCc2ncccc2C)cc(OC)c1` (configuration not stated), the inhibition is -1.3%.

Take `Cc1cc2nc(C(F)(F)F)cc(-c3cccs3)n2n1`: the inhibition was -2.2%.

In the case of `CN(C(=O)COc1ccccc1)c1nnc(-c2ccncc2)s1`, the inhibition is -2.1%.

As to `Cc1ccc2nc(-c3ccncc3)cc(C(=O)Nc3ccc(OC(F)F)cc3)c2c1`, the inhibition is -8%.
